The target of test [1] is Lysosomal acid glucosylceramidase (Homo sapiens) (UniProt P04062). As to the kind of experiment: Glucocerebrosidase-p2 (AID 348; in the data active means potency below about 10 µM; further: potency means the concentration at half of the fitted maximal effect). As to conditions: purified GBA, blue fluorogenic substrate, 40 min. In a few lines: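 Compounds titrated from 0.6 nM upwards against 0.2 nM enzyme in pH 5.9 citric acid/KH2PO4, taurocholate, tween-20; blue fluorogenic substrate 80 uM, 40 min room temperature, stopped and read Ex 365/Em 440 for AC50.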
Sequence of Lysosomal acid glucosylceramidase (Homo sapiens) (P04062 whole entry, looked up): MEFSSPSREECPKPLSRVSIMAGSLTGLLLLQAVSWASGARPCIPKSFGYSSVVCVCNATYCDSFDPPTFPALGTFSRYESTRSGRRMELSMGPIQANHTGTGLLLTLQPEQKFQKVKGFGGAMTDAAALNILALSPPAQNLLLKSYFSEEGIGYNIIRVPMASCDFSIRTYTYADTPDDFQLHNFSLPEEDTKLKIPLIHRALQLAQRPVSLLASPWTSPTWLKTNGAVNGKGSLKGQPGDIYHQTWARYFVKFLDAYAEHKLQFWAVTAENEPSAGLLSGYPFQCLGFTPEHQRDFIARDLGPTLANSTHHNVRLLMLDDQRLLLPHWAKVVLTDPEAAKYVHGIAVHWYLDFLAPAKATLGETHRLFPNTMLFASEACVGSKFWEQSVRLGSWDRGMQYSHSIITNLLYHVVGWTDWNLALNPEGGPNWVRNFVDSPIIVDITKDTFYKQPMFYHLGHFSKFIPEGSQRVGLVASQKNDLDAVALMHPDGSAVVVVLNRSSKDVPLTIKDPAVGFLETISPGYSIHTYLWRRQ

A short description of test [2]: AP1 Signaling Pathway (AID 357). Further: on the % scale 0 is the no-effect control and ±100 the full control effect. As to conditions: ME-180 AP-1-bla reporter, EGF-induced, beta-lactamase ratio, 5 h; at 7.69 µM (top of the series) unless noted. In short, it runs like this: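 Cells are seeded overnight, exposed to compound titrations and an EC50 level of EGF for 5 hours at 37 °C, then loaded with CCF4 dye for 2.5 hours. Beta-lactamase activity under the AP-1 element is read as a blue/green ratio.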

Test [3] has as its target Cytochrome P450 1A2 (Homo sapiens) (UniProt P05177). As to the kind of experiment: p450-cyp1a2 (AID 410; calls by dose curve; further: potency means the concentration at half of the fitted maximal effect;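 on activity change, negative = inhibition: -100% = full effect of reference inhibitor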). The settings on record: recombinant CYP1A2, luciferin-ME demethylation, luminescence; series mostly up to 57 µM. In a few lines: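 20nM CYP1A2 with 100uM Luciferin-ME (at Km) in 100mM KPO4; compound preincubated 10 min, NADPH regeneration added, 60 min at room temperature. Luciferin quantified by luminescence after detection reagent; normalized to 57 uM furafylline.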

The nature of test [4]: NFAT Signaling Pathway (AID 444).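 Further: carbachol stimulus at about its EC50 of 1 µM final; on the % scale 0 is the no-effect control and ±100 the full control effect.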 The settings on record: Jurkat NFAT-bla M1, carbachol, beta-lactamase ratio, 5 h; at 7.69 µM (top of the series) unless noted. In a few lines:
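Jurkat cells with NFAT-driven β-lactamase reporter and co-expressed M1 receptor, stimulated with carbachol (final 1 uM, ~EC50), compound titration, 5 h at 37 °C. CCF4 loaded 1 h at RT; 460/530 nm ratio gave %activity and AC50.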

Test [5] is described as follows: Stat Signaling Pathway (AID 446).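 Further: ME-180 cervical cancer cells given 40 pM IL-6 alongside compound; SIE-controlled beta-lactamase reporter measured as 460/530 nm FRET emission ratio; on the % scale 0 is the no-effect control and ±100 the full control effect.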 As to conditions: ME-180 SIE beta-lactamase reporter, IL-6 stimulated, 5 h; at 7.69 µM (top of the series) unless noted. In short, it runs like this: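 ME-180 SIE-bla cells; overnight plating; cpd + IL-6 40 pM, 5 h, 37 C; LiveBLAzer 2.5 h RT; 460/530 nm emission ratio. Normalized to 300 pM IL-6 and 125 nM JAK inhibitor controls.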

Test [6] deals with Glucocorticoid receptor (Homo sapiens) (UniProt P04150). Nature of the test: GR-GFP Redistribution (AID 450;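 active means compounds whose dose series gives a full or clear partial fitted curve of increased nuclear translocation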; further: potency means the concentration at half of the fitted maximal effect). As to conditions: U2OS GR-GFP nuclear translocation, laser cytometry, 2 h.
Sequence of Glucocorticoid receptor (Homo sapiens) (P04150 whole entry, looked up): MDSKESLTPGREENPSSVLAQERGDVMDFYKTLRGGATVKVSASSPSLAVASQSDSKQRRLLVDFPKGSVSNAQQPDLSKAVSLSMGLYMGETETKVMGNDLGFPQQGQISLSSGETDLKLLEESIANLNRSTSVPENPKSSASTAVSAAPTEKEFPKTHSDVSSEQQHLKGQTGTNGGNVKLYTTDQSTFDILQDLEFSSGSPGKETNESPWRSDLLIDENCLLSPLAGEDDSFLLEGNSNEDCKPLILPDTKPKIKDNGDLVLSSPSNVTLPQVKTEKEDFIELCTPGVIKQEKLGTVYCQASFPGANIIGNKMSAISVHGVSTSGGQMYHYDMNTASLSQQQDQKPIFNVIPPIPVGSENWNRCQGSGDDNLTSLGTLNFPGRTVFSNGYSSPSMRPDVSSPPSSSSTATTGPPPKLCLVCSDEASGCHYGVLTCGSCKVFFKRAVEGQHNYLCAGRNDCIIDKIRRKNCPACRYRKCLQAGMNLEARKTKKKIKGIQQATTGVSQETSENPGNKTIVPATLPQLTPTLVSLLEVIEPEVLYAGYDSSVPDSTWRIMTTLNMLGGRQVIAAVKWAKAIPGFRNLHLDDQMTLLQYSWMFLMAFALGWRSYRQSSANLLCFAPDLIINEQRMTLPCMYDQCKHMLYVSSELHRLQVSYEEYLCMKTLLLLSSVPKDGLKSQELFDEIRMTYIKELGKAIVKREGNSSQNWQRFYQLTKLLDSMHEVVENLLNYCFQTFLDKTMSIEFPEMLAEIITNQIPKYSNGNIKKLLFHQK
Test [7] shares this target. Nature of the test: GR-EFC Redistribution (AID 451; calls by dose curve; further: potency means the concentration at half of the fitted maximal effect). As to conditions: CHO-K1 GR-EFC translocation, beta-gal luminescence, 2 h. In a few lines:
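CHO-K1 cells expressing nuclear EA and GR-ED fragments of b-gal; compounds titrated up to 46 uM final, 2 h at 37 C. GR nuclear translocation read as complemented b-gal luminescence after 1 h RT detection.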

Test [8] addresses Mitogen-activated protein kinase 10 (Mus musculus) (UniProt Q61831). Nature of the test: JNK3 AlphaScreen Assay (AID 530).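 Further: kinase came from lysate of stimulated human HepG2 cells; signal reports phosphorylation of biotinylated GST-cJun 1-79 at Ser73 with 10 µM ATP; on the % scale 0 is the no-effect control and ±100 the full control effect.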 As to conditions: JNK3 lysate, c-Jun phosphorylation; series mostly up to 57.1 µM. In a few lines:
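Pre-activated (IL-1β/TNFα) JNK3 in HepG2 lysates phosphorylates biotin-GST-cJun(1-79), 10 uM ATP; anti-phospho-cJun(Ser73) AlphaScreen read at room temperature, pH 7.6 Tris buffer. Compounds pre-incubated 15 min as titrations.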

Test [9] deals with 3',5'-cyclic-AMP phosphodiesterase 4B (Homo sapiens) (UniProt Q07343). As to the kind of experiment: qHTS Assay for Inhibitors of PDE-IV (AID 607; active means well fitted activation curve with a large enough effect in the main read-out, with a control signal flat, not every such curve was filed as active; further: % of control where 0% means no effect). As to conditions: HEK293 ACTOne CNG channel cells, membrane potential fluorescence; series mostly up to 22.9 µM. In a few lines:
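ACTOne HEK293 cells carry a modified cAMP-gated CNG channel and express endogenous PDE4; plated 1000 cells/well, compounds up to 22.9 uM final. Membrane-potential dye fluorescence (ex 535/em 590) was read; parental cells received 10 uM forskolin + 100 uM RO 20-1724.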

Test [10] addresses Cytochrome P450 3A4 (Homo sapiens) (UniProt P08684). Nature of the test: qHTS Assay for Activators of Cytochrome P450 3A4 (AID 885; active means well fitted curve in the direction sought with a large enough effect; an effect the other way counts as inactive or inconclusive; further: nearly all actives have a fitted effect of over 65% in size). As to conditions: recombinant CYP3A4, Luciferin-PPXE luminescence, 60 min; series mostly up to 57.1 µM. In short, it runs like this:
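20nM CYP3A4 + 25uM Luciferin-PPXE (=KM), 200mM KPO4; cpd 10 min RT; NADPH regen, 60 min RT; stop w/ detection buffer, 20 min; luminescence. Normalized to 57 uM ketoconazole.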
In general terms: qHTS replaces the single test concentration by a dilution series.

Test [11] in a line: qHTS Assay for Identification of Small Molecule Agonists for Hypoxia Response Element Signaling Pathway (AID 914; active means well fitted activation curve with a large enough effect in the signal ratio, with a control signal flat, not every such curve was filed as active; the % refers to the signal ratio; further: % of control where 0% means no effect). As to conditions: ME-180 (cervical carcinoma) HRE-bla reporter, beta-lactamase ratio, CoCl2, 17 h; activation: stronger effect = higher value. In short, it runs like this: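 Reporter activity (beta-lactamase, CCF4 460nm/530nm ratio) in HRE-bla ME-180 cells is recorded after 17 h compound exposure with EC50 CoCl2 at 37 degrees Celsius. AC50 values come from titration data.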

A short description of test [12]: qHTS Assay for Lipid Storage Modulators (AID 1519; calls by dose curve). As to conditions: Drosophila S3 cells, BODIPY lipid droplet/cell ratio, laser cytometry, cells loaded with oleic acid; for activity change, negative = inhibition: at 57.5 µM (top of the series). In a few lines:
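Cells seeded at 5,000 per well were treated with compounds over a concentration series and loaded with oleic acid (400 uM, as added). Lipid droplet fluorescence (488 nm excitation, 500-530 nm channel) was read by laser-scanning cytometry and normalized to 20 uM Triacsin C.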

The nature of test [13]: Primary qHTS for small molecule stabilizers of the endoplasmic reticulum resident proteome: Secreted ER Calcium Modulated Protein (SERCaMP) assay (AID 1508630; active means well fitted curve in the direction sought with a large enough effect; an effect the other way counts as inactive or inconclusive; further: on the % scale 0 is the no-effect control and ±100 the full control effect). As to conditions: SH-SY5Y GLuc-SERCaMP (Gaussia luciferase released on ER calcium loss) secretion, thapsigargin, luminescence; series mostly up to 38.4 µM. In short, it runs like this:
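GLuc-SERCaMP-expressing SH-SY5Y cells, pretreated 16 h with compound, are challenged with thapsigargin to empty ER calcium stores; after 4 h, coelenterazine is added directly to the medium and luminescence is imaged.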

Test [14] has as its target Cytochrome P450 2C19 (Homo sapiens) (UniProt P33261). Nature of the test: qHTS Assay for Inhibitors and Substrates of Cytochrome P450 2C19 (AID 899; active means well fitted curve in the direction sought with a large enough effect; an effect the other way counts as inactive or inconclusive; further: on the % scale 0 is the no-effect control and ±100 the full control effect; nearly all actives have a fitted effect of over 60% in size). The settings on record: recombinant CYP2C19, luciferin-H EGE luminescence; series mostly up to 57.1 µM. In short, it runs like this: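 5 nM human CYP2C19 with 10uM Luciferin-H EGE (at KM) in 50mM KPO4, compound preincubated 10 min at 37C, then NADPH regeneration for 60 min at 37C. Luciferin read by luminescence after detection reagent; normalized to 57uM ketoconazole as full inhibition.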

The mark [15] stands for this setting: measured here: cell count channel max response.
The mark [16] stands for this setting: measured here: lipid channel max response.

The structures appear in SMILES notation. Records with an inconclusive call do not appear. Activity calls are given as the source filed them. Unless noted, the call rests on the fitted dose curve; in most records, active means well fitted curve in either direction with a large enough effect (not every such curve was filed as active); inconclusive means small, poorly fitted or top-dose-only effect, or another doubt; inactive means flat fitted curve, though single readings scatter. A value given as a limit tells only on which side of the number the result lay.

Sequence of 3',5'-cyclic-AMP phosphodiesterase 4B (Homo sapiens) (Q07343 whole entry, looked up): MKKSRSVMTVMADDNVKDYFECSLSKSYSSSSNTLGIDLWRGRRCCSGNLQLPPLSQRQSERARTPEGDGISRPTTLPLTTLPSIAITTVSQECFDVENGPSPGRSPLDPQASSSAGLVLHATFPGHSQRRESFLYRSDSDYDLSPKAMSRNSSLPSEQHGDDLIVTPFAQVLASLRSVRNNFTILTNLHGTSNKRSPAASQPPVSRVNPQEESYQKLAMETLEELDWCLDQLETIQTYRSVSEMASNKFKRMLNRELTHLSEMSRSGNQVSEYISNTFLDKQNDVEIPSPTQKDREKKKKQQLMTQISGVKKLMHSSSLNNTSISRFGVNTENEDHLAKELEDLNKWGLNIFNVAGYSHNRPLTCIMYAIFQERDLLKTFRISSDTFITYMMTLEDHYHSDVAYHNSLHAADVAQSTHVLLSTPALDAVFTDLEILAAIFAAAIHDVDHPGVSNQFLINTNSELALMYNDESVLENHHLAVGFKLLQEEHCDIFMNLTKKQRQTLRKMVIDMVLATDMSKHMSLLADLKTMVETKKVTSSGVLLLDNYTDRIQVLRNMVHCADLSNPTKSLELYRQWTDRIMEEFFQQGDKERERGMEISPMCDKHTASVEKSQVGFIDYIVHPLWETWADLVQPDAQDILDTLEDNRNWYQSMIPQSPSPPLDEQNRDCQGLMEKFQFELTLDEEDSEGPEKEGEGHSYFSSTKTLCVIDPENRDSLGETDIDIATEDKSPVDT
Sequence of Cytochrome P450 1A2 (Homo sapiens) (P05177 whole entry, looked up): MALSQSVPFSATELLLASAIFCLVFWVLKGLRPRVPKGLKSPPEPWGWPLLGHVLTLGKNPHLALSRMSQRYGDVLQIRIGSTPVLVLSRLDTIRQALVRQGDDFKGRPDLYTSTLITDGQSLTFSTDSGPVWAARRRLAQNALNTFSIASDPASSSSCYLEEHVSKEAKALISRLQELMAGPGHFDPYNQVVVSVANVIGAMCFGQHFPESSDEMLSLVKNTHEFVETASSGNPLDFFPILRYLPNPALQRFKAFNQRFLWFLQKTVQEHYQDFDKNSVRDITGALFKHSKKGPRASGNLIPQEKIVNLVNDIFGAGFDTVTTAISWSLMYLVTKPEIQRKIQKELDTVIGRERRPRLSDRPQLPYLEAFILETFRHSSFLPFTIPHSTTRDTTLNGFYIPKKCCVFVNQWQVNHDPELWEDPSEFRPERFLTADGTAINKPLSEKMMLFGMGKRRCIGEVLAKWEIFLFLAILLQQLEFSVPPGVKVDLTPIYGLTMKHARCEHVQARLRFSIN
Sequence of Cytochrome P450 2C19 (Homo sapiens) (P33261 whole entry, looked up): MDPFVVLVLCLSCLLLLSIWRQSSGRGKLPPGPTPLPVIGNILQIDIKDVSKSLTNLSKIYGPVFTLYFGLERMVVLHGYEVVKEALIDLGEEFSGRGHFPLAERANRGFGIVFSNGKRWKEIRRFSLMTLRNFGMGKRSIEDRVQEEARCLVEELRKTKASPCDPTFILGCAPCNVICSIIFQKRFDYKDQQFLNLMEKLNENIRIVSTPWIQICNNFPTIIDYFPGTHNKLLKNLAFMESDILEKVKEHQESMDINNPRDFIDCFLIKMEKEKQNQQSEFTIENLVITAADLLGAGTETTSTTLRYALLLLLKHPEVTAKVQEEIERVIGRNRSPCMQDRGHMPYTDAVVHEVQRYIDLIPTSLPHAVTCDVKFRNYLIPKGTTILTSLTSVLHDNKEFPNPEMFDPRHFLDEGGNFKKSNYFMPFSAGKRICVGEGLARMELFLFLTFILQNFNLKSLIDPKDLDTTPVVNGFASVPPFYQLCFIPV
Sequence of Cytochrome P450 3A4 (Homo sapiens) (P08684 whole entry, looked up): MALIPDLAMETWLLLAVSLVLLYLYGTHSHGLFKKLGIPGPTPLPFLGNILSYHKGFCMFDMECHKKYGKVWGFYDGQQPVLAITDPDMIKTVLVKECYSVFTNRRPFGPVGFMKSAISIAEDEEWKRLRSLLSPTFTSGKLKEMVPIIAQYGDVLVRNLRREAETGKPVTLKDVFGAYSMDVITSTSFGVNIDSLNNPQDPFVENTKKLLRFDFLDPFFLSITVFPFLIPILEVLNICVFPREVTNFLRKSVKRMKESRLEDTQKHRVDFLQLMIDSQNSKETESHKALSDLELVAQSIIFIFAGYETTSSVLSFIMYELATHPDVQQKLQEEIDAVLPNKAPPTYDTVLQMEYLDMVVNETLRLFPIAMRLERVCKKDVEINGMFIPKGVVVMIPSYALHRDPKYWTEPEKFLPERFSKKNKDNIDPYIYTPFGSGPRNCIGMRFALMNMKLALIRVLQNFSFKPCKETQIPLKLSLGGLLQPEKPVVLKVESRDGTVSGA

Regarding `COc1ccc(Oc2ncc3ncc(=O)n(C[C@H]4CCCO4)c3n2)cc1`, the Potency is > 11.4 µM (inactive) in test [1], 6.31 µM (active) in [3], > 9.22 µM (inactive) in [6] and > 46 µM (inactive) in test [7]. Besides, the activity change, negative = inhibition was -24.4% (inactive) in test [2], -8.98% (inactive) in test [4] and -4.96% (inactive) in test [12]. Moreover, the activity, negative = inhibition in test [5] was -26.1% (inactive). For the same molecule, the molecule was classed as inactive in [8]. For the same molecule, the Potency entry in test [9], in test [10] and in test [13] was “inactive” throughout. In addition, the activation in test [11] is -21.9% (inactive). In addition, the max response is 9.86% in test [12] (setting [15]) and 2.03% in test [12] (setting [16]).

For `N#CCCn1c(=O)cnc2cnc(N3CCOCC3)nc21`, the Potency in test [1] is > 11.4 µM (inactive); in test [3] it was 10 µM (active); in [6] it was > 9.22 µM (inactive); in [7], > 46 µM (inactive). The results for the activity change, negative = inhibition in test [2], in test [4] and in test [12] were -13.7% (inactive), -0.169% (inactive) and 6.47% (inactive), respectively. In addition, the activity, negative = inhibition in [5] was 19.5% (inactive). Also, the molecule was called inactive in test [8]. Besides, the Potency result in [14] and in test [13] was “inactive” in each case. Besides, the max response was found to be 18.1% in [12] (setting [15]) and 23.1% in test [12] (setting [16]).

Regarding `Cc1noc(C)c1C(=O)N1CCC2(CC1)CN(c1ncccn1)C2`, the Potency in test [1] is > 11.4 µM (inactive); in test [7], > 46 µM (inactive). Moreover, the activity change, negative = inhibition in test [2] is -8.73% (inactive); in test [4] it was 13.3% (inactive); in test [12] it was 6.33% (inactive). The Potency entry in test [3], in test [9] and in [13] was “inactive” throughout. In addition, in test [5], the activity, negative = inhibition is 2.57% (inactive). In addition, the molecule was called inactive in [8]. Moreover, the figures for the max response in test [12] (setting [15]) and in test [12] (setting [16]) were 15.3% and 24.4%, respectively.

For `CC(=O)N1CCC2(CCN(Cc3cc(C(F)(F)F)cc(C(F)(F)F)c3)CC2)CC1`, the Potency in [1] was > 11.4 µM (inactive); in test [3] it was 15.8 µM (active); in [7], > 46 µM (inactive). Moreover, the activity change, negative = inhibition in test [2] was -20.5% (inactive); in test [4] it was -19.4% (inactive); in [12] it was 2.13% (inactive). In addition, in test [5], the activity, negative = inhibition was 8.31% (inactive). For the same molecule, the molecule was called inactive in [8]. Moreover, the Potency entry in test [9] and in [13] was “inactive” in each case. Also, the results for the max response in test [12] (setting [15]) and in [12] (setting [16]) were 6.37% and 10.7%, respectively.

`CS(=O)(=O)N1CCC2(CCCN(C(=O)Nc3ccccc3)C2)CC1`: the Potency in [1] was > 11.4 µM (inactive); in [3], 15.8 µM (active); in [7] it was > 46 µM (inactive). For the same molecule, the values for the activity change, negative = inhibition in [2], in [4] and in [12] were -5.5% (inactive), 11% (inactive) and 1.48% (inactive), respectively. For the same molecule, in [5], the activity, negative = inhibition was 3.16% (inactive). Moreover, in test [8], the molecule was called inactive. Also, the Potency result in test [9] and in test [13] was “inactive” throughout. Also, the max response in test [12] (setting [15]) was 3.7%; in test [12] (setting [16]), 9.01%.

On to `CC(C)NC(=O)N1CC2(CCN(S(=O)(=O)c3ccccc3)CC2)C1`, for which the Potency in test [1] was > 11.4 µM (inactive); in test [7], > 46 µM (inactive). For the same molecule, the activity change, negative = inhibition in test [2] was -9.04% (inactive); in test [4] it was 21.2% (inactive); in test [12], -7.9% (inactive). For the same molecule, the Potency result in [3] and in [13] was “inactive” each time. In addition, in [5], the activity, negative = inhibition was -0.15% (inactive). Further, the molecule was called inactive in [8]. The figures for the max response in test [12] (setting [15]) and in [12] (setting [16]) were 3.88% and -2.51%, respectively.

For the origin of these results see PubChem BioAssay (NCATS).
